Source: PubChem
GRP78 ERSR act: qHTS for Inducers of the Endoplasmic Reticulum Stress Response (ERSR) in Human Glioma: qHTS; hit rate 0.02% among 420,000; Potency, µM, for inactives: top-dose activation, usual class: activators; U87-MG GRP78 promoter luciferase reporter, 16 h; note: series mostly up to about 76 µM; % of control where 0% means no effect; nearly all actives have a fitted effect of over 35% in size
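ERSR induction read as luciferase luminescence (Bright-Glo, 10 min at room temperature) in stably transfected human U87-MG glioma cells exposed to compounds for 16 h, using GRP78 as sensor.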
VDR inh: Inhibitors of the vitamin D receptor (VDR): qHTS; Vitamin D3 receptor (Homo sapiens), P11473; VDR-SRC2-3 peptide fluorescence polarization, 2 h; Potency, µM, without a hit: max response, negative = inhibition, usual class: inhibitors; hit rate 0.93% among 400,000; note: % is set by controls: 0 for no effect and ±100 for the full control effect
Target sequence (P11473 whole entry, looked up): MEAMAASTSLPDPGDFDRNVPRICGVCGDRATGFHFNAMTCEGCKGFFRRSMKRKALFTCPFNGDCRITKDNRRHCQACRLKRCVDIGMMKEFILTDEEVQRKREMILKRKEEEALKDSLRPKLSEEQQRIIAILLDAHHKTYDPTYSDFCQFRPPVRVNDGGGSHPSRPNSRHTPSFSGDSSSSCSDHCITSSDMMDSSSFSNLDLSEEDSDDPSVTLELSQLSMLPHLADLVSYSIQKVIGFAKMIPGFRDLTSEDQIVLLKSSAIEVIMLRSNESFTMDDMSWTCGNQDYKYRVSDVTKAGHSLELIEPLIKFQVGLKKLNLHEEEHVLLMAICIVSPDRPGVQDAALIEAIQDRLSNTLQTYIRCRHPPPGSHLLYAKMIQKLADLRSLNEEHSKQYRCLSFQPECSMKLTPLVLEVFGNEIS
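Compounds are added to VDR with labelled SRC2-3 coactivator peptide and held 2 h at room temperature. Inhibition of the VDR–peptide interaction is then read as a change in fluorescence polarization.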
Sfp PPTase inh: qHTS Assay for Inhibitors of Bacillus subtilis Sfp phosphopantetheinyl transferase (PPTase); 4'-phosphopantetheinyl transferase ffp (Bacillus subtilis), Q9F4F7; Biochemical Sfp PPTase activity, qHTS; Potency, µM, for the others: largest response in the series, negative = inhibition, usual class: inhibitors; hit rate 3.5% among 310,000; AID 1490, 2009;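 note: the enzyme is Sfp with the accession as filed and its product quenches rhodamine fluorescence; 0% = enzyme reaction without inhibitor and -100% = no enzyme wells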
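Sfp 15 nM + cpd, 15 min RT; start w/ rhodamine-CoA 5 uM, BHQ-2-YbbR 12.5 uM (final); 50 mM Hepes pH 7.6, 10 mM MgCl2, 0.01% NP-40, 0.01% BSA; read 525/598 nm at 0 and 30 min.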
G9a inh: qHTS Assay for Inhibitors of Histone Lysine Methyltransferase G9a | hit rate 8.8% among 350,000 | G9a H3K9 monomethylation, AlphaScreen, 2 h | AID 504332, 2011 | Histone-lysine N-methyltransferase EHMT2 (Homo sapiens), Q96KQ7 | Potency, µM (doses to about 102 µM), without a hit: at the top dose activity, negative = inhibition, actives largely listed as inhibitors; note: % is set by controls: 0 for no effect and ±100 for the full control effect; nearly all actives have a fitted effect of over 75% in size
Target sequence (Q96KQ7 913-1193 limits assumed): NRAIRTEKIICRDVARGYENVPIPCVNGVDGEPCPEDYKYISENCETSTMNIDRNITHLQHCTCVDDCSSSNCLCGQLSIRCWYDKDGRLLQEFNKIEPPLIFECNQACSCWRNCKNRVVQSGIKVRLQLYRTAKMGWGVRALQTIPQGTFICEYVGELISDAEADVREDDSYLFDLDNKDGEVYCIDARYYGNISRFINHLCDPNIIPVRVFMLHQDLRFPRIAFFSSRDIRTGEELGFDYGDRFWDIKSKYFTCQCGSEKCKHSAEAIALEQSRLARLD
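Using a bead-based AlphaScreen, monomethylated H3K9 product from 2 h room-temperature reactions (G9a 20 nM, peptide 500 nM, SAM 20 uM) was detected with 0.5 ug/mL rabbit anti-H3K9me1 antibody.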
12-LOX inh: Primary qHTS assay for inhibitors of human arachidonate 12S-lipoxygenase (ALOX12): Round 2 | hit rate 1.1% among 580,000 | Polyunsaturated fatty acid lipoxygenase ALOX12 (Homo sapiens), P18054 | AID 1671190, 2021 | Potency, µM (highest dose often 108 µM), for inactives: at the highest dose activity change, negative = inhibition, actives largely listed as inhibitors | purified 12hLO, xylenol orange hydroperoxide absorbance; note: % is set by controls: 0 for no effect and ±100 for the full control effect
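Hydroperoxide product was detected by ferrous iron/xylenol orange as the 573 to 405 nm absorbance ratio. Arachidonic acid at 40 uM (final) was turned over for 30 min at room temperature by 150 nM human 12hLO, pH 7.0 Hepes buffer, after 15 min compound preincubation.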
An asterisk follows results filed as active; u = inconclusive; x = no result given; ! = not confirmed by another sample; [ ] = dose if it differs, or a comment. Only a selection was taken, and hits are over-represented in it overall. Calls come from the whole dose curve; as a rule, active = well fitted curve in the direction sought with a large enough effect; inconclusive = small, poorly fitted or top-dose-only effect, or another doubt; inactive = no such curve, though single readings can be large; an effect the other way counts as inactive or inconclusive. Potency is the fitted concentration of half-maximal effect.

SMILES | GRP78 ERSR act | VDR inh | Sfp PPTase inh | G9a inh | 12-LOX inh
COC(=O)c1c(NC(=O)C(C)C)sc(C(=O)N2CCOCC2)c1C | -1.1% | -19.3% | u | 44.7µM* | -6.1%
O=S(=O)(c1cc(Cl)ccc1Cl)N1CCCC1c1nnc2ccccn12 (configuration not stated) | x | x | x | x | 10.6%
CCC(=O)N(Cc1cc(=O)[nH]c2ccccc12)c1ccc(C)cc1C | -9.0% | -1.8% | -16.6% | 70.8µM* | u
COC(=O)c1cc2n3ccccc3c(C)c(-c3ccccc3)c-2c1C(=O)OC | 1.3% | -1.1% | -0.9% | 44.7µM* | u
N#CC1(NC(=O)c2csc(-c3cccc(Cl)c3)n2)CCC1 | x | x | x | x | 23.9%
O=C(Nc1nnc(Cc2ccc(Cl)cc2)s1)C1CCN(C(=O)c2ccco2)CC1 | -2.9% | -4.3% | x | x | x
NC(=O)c1ccc(SCC(=O)OCC(=O)NC2CCCCCCC2)c([N+](=O)[O-])c1 | -2.9% | -17.9% | x | u | u
O=C(Oc1cccc(C(=S)N2CCOCC2)c1)c1ccc([N+](=O)[O-])cc1 | -0.4% | -17.7% | -24.4% | 31.6µM* | 2.6%
Cc1ccc(S(=O)(=O)c2nc(-c3ccccc3)oc2NCc2cccnc2)cc1 | -6.5% | -13.0% | -21.3% | 50.1µM* | 7.8%
NNC(=O)CSc1cccc2cccnc12 | -5.0% | -9.7% | -2.0% | -40.1% | -2.8%
CC(C)NC(=O)N[C@H]1C[C@@H](c2nc(-c3ccc4c(c3)OCO4)no2)N(C)C1 | x | x | x | x | 22.4µM*
CC(=O)NC1(C)CCN(Cc2ccccc2-c2ccc3c(ccn3C)c2)C1 (configuration not stated) | x | x | x | x | 28.2µM*
N#Cc1c(N)n[nH]c1Cc1cccc2ccccc12 | -1.5% | -8.1% | x | x | 5.4%
COc1ccc(Sc2ccccc2CN(C)C)cc1OC | -2.1% | -2.2% | 7.5% | -10.7%[59 µM] | 7.8%
Cc1ccc(-n2nc3c(c2NC(=O)C(C)(C)C)CSC3)c(C)c1 | -0.5% | -10.9% | 70.8µM* | 39.8µM* | 13.5%
Cc1ccc(NC(=O)N2CC3CCCN3c3ccccc32)cc1C (configuration not stated) | -0.9% | 6.7% | x | 10µM* | -1.9%
O=C(c1ccc(S(=O)(=O)Cc2ccccc2F)c([N+](=O)[O-])c1)N1CCCCCC1 | -7.0% | -10.1% | 9.6% | u | 6.5%
c1n[nH]cc1C12CC3CC(CC(C3)C1)C2 | x | x | x | x | 36.8%
Cc1ccc(NC(=O)CSc2nnc(CC3CCS(=O)(=O)C3)n2C)cc1 (configuration not stated) | x | x | x | x | 0.5%
Cc1ccc2oc3c(c(=O)c2c1)C(c1ccc(F)cc1)N(CCCN1CCOCC1)C3=O (configuration not stated) | x | x | u | 44.7µM* | x
C#CCOCCOCCOCCNc1nc(N2CCN(C(=O)C(Cc3ccc(O)cc3)n3cc(C(N)CC(C)C)nn3)CC2)nc(N2CCN(C(=O)C(Cc3cc4ccccc4[nH]3)n3cc(C(N)C(C)CC)nn3)CC2)n1 (configuration not stated) | x | x | -3.4% | u | x
O=C(NC12CC3CC(CC(C3)C1)C2)c1ccc(-c2ccc(Cl)cc2)o1 | 3.3% | -9.4% | -1.3% | 20µM* | -14.1%
Cc1ccnc(NC(=O)c2cc(-c3ccncc3)nc3ccccc23)c1 | x | x | x | x | 16.1%
Cc1cc(C)c2c(=O)n(CC(=O)N3CCC(N4CCCCC4)CC3)sc2n1 | -0.9% | 20µM* | 8.91µM* | 1µM* | -0.4%
CN(C)CCCN(C(=O)c1ccc(S(=O)(=O)N2CCCCCC2)cc1)c1nc2cc3c(cc2s1)OCO3 | -5.9% | x | x | x | u
SMILES | GRP78 ERSR act | VDR inh | Sfp PPTase inh | G9a inh | 12-LOX inh
Cc1ccc2oc3c(c(=O)c2c1)C(c1cccc(O)c1)N(CCCN1CCOCC1)C3=O (configuration not stated) | -1.7% | 28.9% | x | -1.5%[59 µM] | -17.2%
CCC(CO)NCC#Cc1ccccc1 (configuration not stated) | 6.8% | -7.1% | 6.6% | 56.2µM* | -3.8%
C[C@@H](C(=O)Nc1nc(-c2ccccn2)cs1)N1C(=O)C2CCCCC2C1=O (some centres not stated) | -0.2% | u | 50.1µM* | 1.41µM* | u
O=C1CCC[C@@H]2Cc3[nH]c4c(Cl)ccc(Cl)c4c3[C@@H]3CCN1[C@H]23 | -2.2% | -16.5% | -0.1% | 50.1µM* | 1.8%
O=c1c(C(F)(F)F)nc2ccccc2n1CC(O)COCc1ccccc1 (configuration not stated) | x | x | x | x | -26.6%
CCN1CCCC1CNC(=O)c1ccc(Sc2ccccc2Cl)c([N+](=O)[O-])c1 (configuration not stated) | -2.3% | -4.6% | -1.6% | 8.7%[59 µM] | u
CC1CCCN(C(=O)c2cc3ccc(C(C)C)cc3[nH]2)C1 (configuration not stated) | x | x | x | x | 7.8%
CC(Oc1cccc(Cl)c1)C(=O)NC(C)c1ccccc1 (configuration not stated) | x | x | x | x | 34.3%
Cc1cc(C)n2nc(CC(=O)NNC(=O)c3ccccc3Cl)nc2n1 | -0.5% | 19.0% | 3.2% | 7.08µM* | 12.9%
CC(=O)OCC(=O)Nc1ccc(SC(F)F)cc1 | 0.4% | -2.6% | 20.9% | u | -7.4%
CC(C)c1ccccc1NC(=O)CCCC(=O)O | -4.7% | -2.9% | 6.3% | 10.7%[59 µM] | 465.9%
CC(C)(C)NC(=O)C1CCC(C)(C(=O)O)C1(C)C (configuration not stated) | -3.2% | -1.8% | 22.6% | -22.6%[59 µM] | 0.0%
CC(=O)NN=C1CCC(C(C)(C)C)CC1 (configuration not stated) | x | x | x | x | 44.7%
c1ccc(-c2cc(NCCN3CCCCC3)c3ccccc3n2)cc1 | -10.2% | 4.4% | -3.8% | 39.8µM* | u
CCOc1ccc(CCN2C(=O)C(=O)N([C@H](CCCN(C)Cc3ccccc3)CNCc3ccccc3)C[C@@H]2C(C)C)cc1 | x | x | -2.7% | -21.2%[59 µM] | x
CCN(CC)C(=O)NC1CC2CCCC(C1)N2Cc1ccccc1 (configuration not stated) | -4.7% | 3.4% | 13.9% | 2.82µM* | -12.5%
CCOc1ccccc1C1CC(=O)NC(SCC)=C1C#N (configuration not stated) | -0.5% | -4.4% | -1.3% | u | -3.3%
COc1ccc(-c2cc(C(F)(F)F)c3c(=O)n(-c4ccccc4)[nH]c3n2)cc1 | 4.9% | 10.6% | -26.4% | 12.6µM* | x
O=C(CN1CCN(C(=O)c2ccco2)CC1)N1CCc2[nH]c3ccccc3c2C1 | -3.0% | -7.1% | 35.5µM* | 22.4µM* | x
C=CCOC(=O)C(C#N)c1nc2ccccc2nc1N1CCC(C)CC1 (configuration not stated) | x | x | x | x | -23.2%
C/C(=N\NC(=O)c1nnn(-c2nonc2N)c1CN1CCCCCC1)c1ccc(Br)cc1 | -1.2% | -20.1% | 4.2% | 50.1µM* | -2.7%
CC1CCN(c2nc(-c3ccco3)c3c(c2C#N)CC(C)(C)OC3)CC1 | 7.4% | 50.1µM* | 14.1µM* | u | u
C=CCN(C(=O)CSC1=NC(=O)CN1C(C)=O)c1nc(C)c(-c2ccccc2)s1 | -0.4% | u | -5.1% | 39.8µM* | -8.5%
Cc1ccc(-c2cc(C(=O)NC3CCCCC3C)c3ccccc3n2)cc1C (configuration not stated) | x | x | x | x | 11.1%
